Results published in PubChem BioAssay.
Calls of active or inactive are those of the source.

Assays:
[1] = compounds binding Alexa647 anti-His antibody – biochemical, small-molecule microarray, 635 nm fluorescence, artefact control for SMM control protein annotation, primary screen (AID 1128); settings: higher = more signal;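 further: score merges feature fluorescence with signal-to-noise for each printed compound spot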
[2] = tested on: Human papillomavirus type 1a E7 protein (residues 1-88); assay: HPV1a E7 small-molecule binders, primary screen, biochemical, small-molecule microarray, residues 1-88, 635 nm (AID 1129); settings: small-molecule microarray binding, fluorescence 635 nm; higher = more signal
[3] = molecular target: Focal adhesion kinase 1 (Homo sapiens) (UniProt Q05397); assay: PTK2 protein binding on printed compound slides – biochemical, small-molecule microarray, 635/667 nm fluorescence, BSA, DTT, primary screen (AID 1130); settings: 635 nm fluorescence, higher = more signal;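 further: composite of spot emission at 667 nm and signal to noise over triplicate slides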
Chain of Focal adhesion kinase 1 (Homo sapiens) (Q05397 whole entry, looked up): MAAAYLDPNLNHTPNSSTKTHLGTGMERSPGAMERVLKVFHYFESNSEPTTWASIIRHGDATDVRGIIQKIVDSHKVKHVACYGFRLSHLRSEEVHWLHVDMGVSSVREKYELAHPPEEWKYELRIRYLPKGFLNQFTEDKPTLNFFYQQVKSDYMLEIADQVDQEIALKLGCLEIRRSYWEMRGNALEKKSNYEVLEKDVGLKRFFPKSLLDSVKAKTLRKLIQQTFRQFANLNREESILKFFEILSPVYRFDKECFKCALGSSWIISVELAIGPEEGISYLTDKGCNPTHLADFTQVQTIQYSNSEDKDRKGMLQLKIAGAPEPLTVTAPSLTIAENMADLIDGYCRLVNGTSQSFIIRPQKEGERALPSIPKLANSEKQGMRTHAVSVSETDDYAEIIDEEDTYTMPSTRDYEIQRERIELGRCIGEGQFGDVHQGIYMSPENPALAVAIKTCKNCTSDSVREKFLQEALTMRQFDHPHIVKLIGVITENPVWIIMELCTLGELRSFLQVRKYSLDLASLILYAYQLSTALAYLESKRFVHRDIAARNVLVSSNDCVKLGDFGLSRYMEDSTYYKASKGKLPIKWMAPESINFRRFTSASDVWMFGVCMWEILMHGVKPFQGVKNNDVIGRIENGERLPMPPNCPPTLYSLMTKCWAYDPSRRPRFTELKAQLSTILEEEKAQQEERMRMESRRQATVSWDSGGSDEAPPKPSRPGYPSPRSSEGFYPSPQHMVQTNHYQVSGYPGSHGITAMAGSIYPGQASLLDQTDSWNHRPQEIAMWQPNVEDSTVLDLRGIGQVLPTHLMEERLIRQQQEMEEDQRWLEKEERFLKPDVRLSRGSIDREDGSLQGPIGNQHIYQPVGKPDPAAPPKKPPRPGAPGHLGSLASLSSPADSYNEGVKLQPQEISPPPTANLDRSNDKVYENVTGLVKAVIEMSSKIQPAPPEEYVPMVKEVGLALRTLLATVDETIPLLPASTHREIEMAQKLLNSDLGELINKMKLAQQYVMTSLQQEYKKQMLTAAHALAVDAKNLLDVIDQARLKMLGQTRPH

[4] = tested on: Fibrinogen (Alexa647-labelled); assay: Alexa647-fibrinogen binding to printed small molecules – biochemical, small-molecule microarray, 635/667 nm fluorescence, artefact control for SMM control-protein annotation, profiling panel (AID 1131); settings: fibrinogen-A647 binding fluorescence, higher = more signal;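 further: z-score merges 667 nm fluorescence with per-spot signal-to-noise over triplicate slides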
[5] = molecular target: Follistatin (Homo sapiens) (UniProt P19883); assay: FST protein binding to printed compounds – biochemical, small-molecule microarray, 635/667 nm fluorescence, primary screen (AID 1132); settings: 635 nm fluorescence, higher = more signal
Chain of Follistatin (Homo sapiens) (P19883 whole entry, looked up): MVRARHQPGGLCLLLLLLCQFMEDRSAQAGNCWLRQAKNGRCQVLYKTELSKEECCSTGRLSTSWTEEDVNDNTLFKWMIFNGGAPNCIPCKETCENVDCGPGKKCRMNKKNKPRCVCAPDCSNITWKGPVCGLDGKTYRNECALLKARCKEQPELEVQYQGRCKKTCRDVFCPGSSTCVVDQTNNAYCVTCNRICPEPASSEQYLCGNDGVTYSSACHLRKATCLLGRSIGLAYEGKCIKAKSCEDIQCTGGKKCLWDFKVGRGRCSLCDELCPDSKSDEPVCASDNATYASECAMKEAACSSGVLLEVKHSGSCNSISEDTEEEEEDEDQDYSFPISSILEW

[6] = molecular target: Fibroblast growth factor 2 (Homo sapiens) (UniProt P09038); assay: basic fibroblast growth factor binding to printed compounds – biochemical, small-molecule microarray, 635/667 nm fluorescence, primary screen (AID 1133); settings: FGF2, fluorescence 635/667, higher = more signal
Chain of Fibroblast growth factor 2 (Homo sapiens) (P09038 whole entry, looked up): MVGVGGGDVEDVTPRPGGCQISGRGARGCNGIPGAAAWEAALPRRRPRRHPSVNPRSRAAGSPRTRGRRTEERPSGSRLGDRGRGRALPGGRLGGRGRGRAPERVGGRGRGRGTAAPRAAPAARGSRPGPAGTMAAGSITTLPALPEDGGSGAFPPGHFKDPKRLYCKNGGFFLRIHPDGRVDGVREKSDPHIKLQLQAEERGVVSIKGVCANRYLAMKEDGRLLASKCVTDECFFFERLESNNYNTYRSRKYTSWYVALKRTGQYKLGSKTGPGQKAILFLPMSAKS

[7] = JC-1 mitochondrial potential readout, lung cancer cells – cell-based, A549, JC-1 fluorescence, basal, 24 h, 100 nL, profiling panel (AID 1138); settings: higher = more signal;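 further: A549 lung adenocarcinoma cells under basal conditions with no added stimulus; test concentration not given here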
Lefty1 = Lefty1 protein binding to printed compounds – biochemical, small-molecule microarray, 635/667 nm fluorescence, primary screen (AID 1139); settings: fluorescence 635/667, higher = more signal
[8] = tested on: wheat germ agglutinin (Triticum aestivum), Alexa647-labelled; assay: Alexa647-WGA lectin binding to printed small molecules – biochemical, small-molecule microarray, 635/667 nm fluorescence, artefact control for SMM control-protein annotation, profiling panel (AID 1140); settings: WGA-A647 binding, 635 nm fluorescence, higher = more signal;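 further: score merges 667 nm feature emission with signal to noise over triplicate slides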
[9] = molecular target: Luciferin 4-monooxygenase (Photinus pyralis) (UniProt P08659); assay: inhibition of purified Photinus pyralis luciferase – biochemical, luminescence, purified enzyme, 2006 set, primary screen (AID 1141); settings: purified firefly luciferase, SteadyGlo luminescence, 30 min; higher = more signal, called active from +8 up or from −8 down;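 further: cell-free assay with purified firefly luciferase at 100 ng per well in PBS; test concentration not given here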
Chain of Luciferin 4-monooxygenase (Photinus pyralis) (P08659 whole entry, looked up): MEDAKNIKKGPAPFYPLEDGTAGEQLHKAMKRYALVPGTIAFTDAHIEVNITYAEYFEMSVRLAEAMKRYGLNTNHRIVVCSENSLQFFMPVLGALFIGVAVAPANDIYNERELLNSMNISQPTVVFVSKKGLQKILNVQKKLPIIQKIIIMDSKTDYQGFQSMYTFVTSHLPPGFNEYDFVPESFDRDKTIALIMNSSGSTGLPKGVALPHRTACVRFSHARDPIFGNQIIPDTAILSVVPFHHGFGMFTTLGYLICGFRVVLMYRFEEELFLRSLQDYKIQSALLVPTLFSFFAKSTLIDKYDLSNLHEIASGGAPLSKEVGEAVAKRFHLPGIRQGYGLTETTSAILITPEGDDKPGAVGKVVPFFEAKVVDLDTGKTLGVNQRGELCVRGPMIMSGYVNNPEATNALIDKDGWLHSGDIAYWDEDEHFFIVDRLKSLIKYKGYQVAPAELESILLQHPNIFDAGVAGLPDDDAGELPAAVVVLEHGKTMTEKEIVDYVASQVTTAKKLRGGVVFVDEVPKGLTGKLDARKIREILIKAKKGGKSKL

Row | Structure (SMILES) | composite z-score [1] | composite z-score [2] | composite z-score [3] | composite z-score [4] | composite z-score [5] | composite z-score [6] | z-score [7] | composite z-score (Lefty1) | composite z-score [8] | z-score [9]
1 | Cc1cc2c(nc1C)CCCN2CC(O)CN1CCCc2nc(C)c(C)cc21 | 1.92 | -0.0317 | 0.281 | -0.575 | 0.817 | 1.06 | -0.685 | 0.454 | 0.562 | 0.723 (inactive)
2 | CO[C@@H]1COC(=O)CC=C[C@@H](C)[C@H](OC)COC(=O)[C@@H](C)COC(=O)CC=C[C@H]1C | -0.227 | -1.38 | -0.482 | -1.39 | 1.18 | 0.867 | 1.2 | 1.24 | -0.839 | -0.798 (inactive)
3 | CCOC(=O)[C@H](CC(C)C)NC(=O)CCC1CC(OC(=O)NCCc2ccc(F)cc2)CC2(CCCC(COC(=O)NCCc3ccccc3OC)O2)O1 (stereo not given in full) | 1.35 | 0.903 | 0.0376 | 0.956 | 0.236 | 0.399 | 0.848 | 0.522 | 0.0393 | 0.109 (inactive)
4 | CCO[C@H](c1cc(OC)cc([N+](=O)[O-])c1OC)[C@H](C)C=CCC(=O)OC | 0.051 | -0.467 | -0.361 | -0.364 | 0.66 | 0.479 | 0.347 | 0.747 | 0.0356 | -0.734 (inactive)
5 | CCOC(=O)[C@H](Cc1ccccc1)NC(=O)CCC1CC(OC(=O)NCCc2ccc(F)cc2)CC2(CCCC(COC(=O)NCCc3ccc(Cl)cc3)O2)O1 (stereo not given in full) | 1.03 | 1.09 | 0.671 | 0.832 | 0.326 | 0.996 | 0.699 | 0.583 | 0.105 | 0.361 (inactive)
6 | CCc1cc2c(nc1CC)CCN(CCC(C)=NO[C@H](C)c1cn([C@H](CO)Cc3ccccc3)nn1)C2 | 1.08 | 0.282 | 0.119 | 0.408 | 0.672 | 0.884 | 0.085 | 0.531 | 0.55 | -0.378 (inactive)
7 | Cc1cc2c(c(=O)o1)[C@@H](O)[C@H]1O[C@H]1C2=O | 0.432 | 0.281 | 0.123 | -0.116 | 0.629 | 0.374 | -1.32 | 1.32 | 0.201 | 0.476 (inactive)
8 | COC(=O)[C@H](C)NC(=O)CCC1CC(OC(=O)NCc2ccc3c(c2)OCO3)CC2(CCCC(COC(=O)NCC(c3ccccc3)c3ccccc3)O2)O1 (stereo not given in full) | 1.31 | 1.22 | 0.136 | 0.925 | 0.986 | 0.903 | -1.35 | 1.25 | 0.31 | 0.834 (inactive)
9 | CCCCc1nc2c(c3c1C[C@H](C)OC3)CN(CCOc1ccccc1)CC2 | 0.818 | 0.334 | -0.117 | 0.75 | 0.766 | 0.913 | 3.89 | 1.23 | 0.38 | -1.94 (inactive)
10 | CC(CCC(=O)OC[C@H]1O[C@H](C#Cc2ccccc2)C=C[C@@H]1Oc1ccc(C)cc1)=NO[C@H](C)c1cn([C@H](CO)Cc2ccccc2)nn1 | 0.126 | 0.921 | 0.648 | 0.856 | 0.6 | 0.52 | 0.6 | 0.724 | 0.442 | -0.085 (inactive)
11 | CCN1C(=O)[C@H]2[C@H]3[C@H](O)[C@H](O)CC(=NOCC(C)C)[C@@H]3CC[C@H]2C1=O | 0.768 | 1.04 | 0.627 | 0.231 | 0.84 | 0.0017 | -0.753 | 0.625 | -0.0157 | 0.887 (inactive)
12 | CO[C@H]1COC(=O)CC=C[C@H](C)COC(=O)[C@@H](C)NC(=O)CC=C[C@@H]1C | 2.07 | -0.696 | -0.775 | -1.32 | 1.29 | 0.654 | -1.61 | 1.72 | -0.52 | 0.917 (inactive)
13 | CCCNC(=O)OC[C@H]1O[C@H](CCON=C(C)CCN2CCc3nc(CC)c(CC)cc3C2)C=C[C@@H]1Oc1ccc(OC)cc1 | 0.869 | -0.476 | 0.512 | 0.564 | 0.248 | -0.167 | 0.77 | 0.374 | 0.316 | -0.512 (inactive)
14 | C[C@@H]1CC[C@H]2C(=O)O[C@@H](COc3ccc(C(C)(C)C)cc3)CN2[C@@H]1c1ccc(Br)cc1 | 2.71 | -0.741 | 0.225 | 0.172 | -0.0473 | -0.62 | 0.841 | -0.255 | -0.383 | -0.864 (inactive)
15 | COC(=O)CC=C[C@@H](C)[C@@H](C=NO[C@@H](C)c1cc(-c2c(C)cc(C)cc2C)no1)NS(=O)(=O)c1ccc(C)cc1 | -1.02 | -0.888 | -0.0927 | -0.494 | -1.58 | -1.44 | -0.0778 | -1.55 | -0.665 | 1.14 (inactive)
16 | COc1ccc(O[C@@H]2[C@H](O)CO[C@@H]2C=Cc2ccccc2)cc1 | -0.198 | -0.222 | 0.166 | -0.223 | 0.409 | 0.758 | -0.464 | 0.397 | -0.124 | -0.451 (inactive)

Row | Structure (SMILES) | composite z-score [1] | composite z-score [2] | composite z-score [3] | composite z-score [4] | composite z-score [5] | composite z-score [6] | z-score [7] | composite z-score (Lefty1) | composite z-score [8] | z-score [9]
17 | Cc1ccc(S(=O)(=O)N[C@H]2COC(=O)CC=C[C@@H](C)COC(=O)CC=C[C@@H]2C)cc1 | -0.142 | -0.408 | 0.309 | -1.08 | 1.42 | 1.4 | 0.447 | 1.23 | -0.678 | -0.268 (inactive)
18 | Cc1cc2c(nc1C)CCCCN2CC(C)ON=C1[C@H]2CCn3c(=O)n(-c4ccccc4)c(=O)n3[C@H]2[C@H](O)[C@@H]2O[C@H]12 (stereo not given in full) | 0.761 | -0.0951 | -0.0065 | 0.7 | 0.7 | 0.875 | -0.196 | 1.31 | 1 | -0.661 (inactive)
19 | CCOC(=O)[C@H](Cc1ccccc1)NC(=O)CCC1CC(OC(=O)NCCc2ccc(F)cc2)CC2(CCCC(COC(=O)NCC3CCCCC3)O2)O1 (stereo not given in full) | 0.542 | 0.816 | 0.465 | 0.656 | 0.857 | 0.238 | 0.812 | 1.21 | 0.395 | 0.356 (inactive)
20 | CCN1C(=O)[C@H]2[C@H]3[C@H](O)[C@H](O)CC(=NNC(=O)OCc4ccc(OC)cc4)[C@@H]3CC[C@H]2C1=O | 0.0221 | -0.562 | 0.0875 | -0.193 | -0.735 | 0.193 | -0.0338 | -0.524 | 0.0083 | -0.207 (inactive)
21 | COc1cccc([C@@H]2Oc3ccc(OC)cc3C(=O)[C@H]2O)c1 | 0.575 | 0.193 | 0.0207 | 0.823 | 0.536 | 0.449 | -1.54 | 0.678 | -0.173 | -1.6 (inactive)
22 | O=C1CCCC=C1C(O)CCOC(c1ccccc1)(c1ccccc1)c1ccccc1 (stereo not given) | -0.545 | -0.228 | -0.0057 | -0.302 | 0.0573 | 0.058 | -0.228 | 0.458 | -0.129 | -0.395 (inactive)
23 | COc1cccc([C@H]2Oc3ccc(OC)cc3C(=NOC(C)CN3CCCCc4nc(C)c(C)cc43)[C@@H]2O)c1 (stereo not given in full) | 1.95 | 0.195 | -0.251 | 0.755 | 0.241 | 0.414 | -0.349 | 0.341 | 0.698 | -0.404 (inactive)
24 | CC(C)=NO[C@H](C)c1cn([C@H](CO)Cc2ccccc2)nn1 | 1.28 | 0.464 | 0.548 | 0.991 | 0.139 | 0.137 | -0.34 | 0.137 | -0.026 | -1.69 (inactive)
25 | CCOC(=O)NN=C1C[C@@H](O)[C@@H](O)[C@@H]2[C@@H]3C(=O)N(c4ccc(F)cc4F)C(=O)[C@@H]3CC[C@@H]12 | 0.508 | 0.574 | 0.252 | 0.331 | 0.519 | 0.187 | -0.389 | 0.775 | 0.455 | 1.04 (inactive)
26 | COC(=O)NCC=Cc1nc(CCCO)co1 | 0.53 | 0.804 | -0.0457 | 0.0947 | 0.614 | 0.564 | -0.223 | 0.706 | -0.0407 | 0.604 (inactive)
27 | CCOC(=O)[C@H](Cc1ccccc1)NC(=O)CCC1CC(OC(=O)NCc2cccc3ccccc23)CC2(CCCC(COC(=O)NCc3ccccc3)O2)O1 (stereo not given in full) | -0.198 | 0.3 | 0.172 | 0.0039 | 0.449 | 0.348 | -0.133 | 0.401 | -0.0623 | 0.877 (inactive)
28 | CO[C@@H]1C=CCC(=O)N2CCC[C@H]2C(=O)OC[C@@H](C)C(=O)OC[C@H]1C | 0.21 | -0.565 | -0.267 | -0.294 | 1.34 | 1.33 | 2.01 | 0.925 | -0.7 | -1.1 (inactive)
29 | CCOC(=O)[C@H](Cc1ccccc1)NC(=O)CCC1CC(OC(=O)NCCc2ccc(F)cc2)CC2(CCCC(COC(=O)NCCOC)O2)O1 (stereo not given in full) | 0.384 | 1.17 | 2.79 | 0.916 | 1.01 | 0.557 | 0.671 | 1.26 | 0.526 | -0.24 (inactive)
30 | COC(=O)CC=C[C@@H](C)[C@@H](C=NO[C@@H](C)c1cn([C@H](CO)Cc2ccccc2)nn1)OC | 2.93 | 0.168 | -0.0296 | 0.578 | 0.293 | 0.411 | 0.269 | 0.579 | 0.084 | -2.11 (inactive)
31 | COc1cccc([C@H]2Oc3ccc(OC)cc3C(=NOC[C@@H](O)[C@H]3O[C@@H]4OC(C)(C)O[C@@H]4[C@H]3O)[C@@H]2O)c1 | -1.33 | 0.372 | 0.263 | 0.213 | 0.418 | 0.318 | -0.315 | 0.892 | -0.0123 | -4.03 (inactive)
32 | CCCCC#C[C@@H]1C=C[C@H](OC(C)=O)[C@@H](COC(C)=O)O1 | 0.113 | 0.283 | -0.0443 | 0.88 | 0.248 | 0.316 | -0.79 | 0.487 | 0.219 | -1.41 (inactive)
